An excerpt weighted towards active compounds, which were near 7.5% of everything screened.
Luc counter: Counterscreen for Luciferase (Kinase-Glo TM) Inhibition. Potency, µM (titrated, usually from 38.3 µM), inactives show at the highest dose activity change, negative = inhibition, usual class: inhibitors. Luciferin 4-monooxygenase (Photuris pensylvanica), Q27757. 200,000 compounds, 0.28% hits. Kinase-Glo luciferase, ATP luminescence, 8 min; also: % is scaled to controls: 0 for no effect and ±100 for the full control effect; nearly all actives have a fitted effect of over 60% in size
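Compound is pinned into ATP-containing buffer (10 uM ATP, imidazole pH 7.2, 7 mM MgCl2). Kinase-Glo luciferase reagent is then added. Light output is recorded following an 8-min room-temperature incubation.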
SMN2 splice up: qHTS Assay for Enhancers of SMN2 Splice Variant Expression; HEK293 SMN2-luciferase splicing reporter, luminescence, 30-36 h; Potency, µM (series often up to 46.1 µM), without a hit: at the top dose activity change, positive = activation, actives largely listed as activators; 210,000 compounds, 2.8% hits; also: % of control where 0% means no effect; nearly all actives have a fitted effect of over 55% in size
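qHTS luciferase splicing reporter: luminescence rises when SMN2 exon 7 is included in transfected HEK293 cells. Compound exposure lasted 30-36 h at 37C, with 4.5 mM final sodium butyrate as control, followed by a ONE-Glo read.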
NPC1 promoter act: qHTS Assay for NPC1 Promoter Activators. Huh7 NPC1 promoter luciferase reporter, 24 h. Potency, µM (highest dose often 9.22 µM), for the others: top-dose activation, most hits filed as activators. 320,000 compounds, 2.4% hits; also: % of control where 0% means no effect; nearly all actives have a fitted effect of over 60% in size
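NPC1 promoter–luciferase Huh7 cells; 24 h compound; luminescence.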
ELG1 genotox: qHTS screen for small molecules that induce genotoxicity in human embryonic kidney (HEK293T) cells expressing luciferase-tagged ELG1. Potency, µM (top dose mostly 46 µM), for the others: at the highest dose activity change, positive = activation, actives largely listed as activators. HEK293T ELG1-luciferase reporter, luminescence, 16 h. 330,000 compounds, 1.3% hits. AID 504466, 2011; also: % of control where 0% means no effect; nearly all actives have a fitted effect of over 60% in size
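Cells (2,000/well) expressing the ELG1-luciferase fusion are dosed by pin tool and kept 16 hr at 37 °C, 5% CO2. Signal comes from ONE-Glo luciferase reagent after 30 min at room temperature.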
FLuc counter: qHTS profiling assay for firefly luciferase inhibitor/activator using purifed enzyme and Km concentrations of substrates (counterscreen for miR-21 project). Luciferin 4-monooxygenase (Photinus pyralis), P08659. purified FLuc, Km substrates, luminescence inhibition. Potency, µM (doses to about 57.5 µM), for the others: top-dose activity change, negative = inhibition, most hits filed as inhibitors. 360,000 compounds, 6.9% hits. AID 588342, 2011;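 also: plate controls were vehicle for no effect and reference inhibitor for full effect; nearly all actives have a fitted effect of over 55% in size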
Target sequence (P08659 whole entry, looked up): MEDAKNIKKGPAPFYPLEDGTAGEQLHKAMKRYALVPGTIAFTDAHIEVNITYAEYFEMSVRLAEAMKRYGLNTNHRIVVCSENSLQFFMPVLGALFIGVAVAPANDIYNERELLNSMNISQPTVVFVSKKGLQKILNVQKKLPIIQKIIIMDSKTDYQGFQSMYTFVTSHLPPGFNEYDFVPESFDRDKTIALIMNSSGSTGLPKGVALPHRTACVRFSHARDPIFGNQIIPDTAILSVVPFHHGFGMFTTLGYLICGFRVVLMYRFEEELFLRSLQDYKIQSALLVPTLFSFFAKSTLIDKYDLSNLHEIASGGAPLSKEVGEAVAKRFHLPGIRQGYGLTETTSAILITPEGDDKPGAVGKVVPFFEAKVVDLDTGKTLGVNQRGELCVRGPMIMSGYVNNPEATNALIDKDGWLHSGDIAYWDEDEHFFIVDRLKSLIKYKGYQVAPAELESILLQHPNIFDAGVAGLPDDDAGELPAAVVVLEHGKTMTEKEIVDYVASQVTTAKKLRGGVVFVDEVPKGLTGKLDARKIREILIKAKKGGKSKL
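Biochemical qHTS of compounds, final roughly 60 µM downward over six points, against 10 nM purified firefly luciferase using Km concentrations of substrates (10 uM D-luciferin, 10 uM ATP) in Tris acetate pH 7.5 buffer; luminescence output.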
Rab9 prom act: qHTS Assay for Rab9 Promoter Activators | 320,000 compounds, 2.8% hits | Huh7 Rab9 promoter-luciferase reporter, luminescence, 24 h | Potency, µM (series often up to 9.22 µM), inactives show top-dose activation, negative = inhibition, hits mostly activators; also: % of control where 0% means no effect; nearly all actives have a fitted effect of over 60% in size
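Luminescence read-out: Huh7 cells stably expressing Rab9-luciferase, treated 24 h with compound at 37 °C, then lysed with luciferase reagent for 10 min at ambient before reading.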
An asterisk follows results filed as active; ? = inconclusive; . = no result given; [ ] = remark or other dose. Calls follow the shape of the dose curve; as a rule, active = well fitted curve in the direction sought with a large enough effect; inconclusive = small, poorly fitted or top-dose-only effect, or another doubt; inactive = no such curve, though single readings can be large; an effect the other way counts as inactive or inconclusive. Potency is read from the fitted curve at half-maximal effect.

SMILES	Luc counter	SMN2 splice up	NPC1 promoter act	ELG1 genotox	FLuc counter	Rab9 prom act
CCN(CC(=O)Nc1ccccc1C(F)(F)F)C(=O)c1oc2ccc(OC)cc2c1C	.	.	6%	?	17µM*	-2%
O=C(COc1ccc(F)cc1)Nc1ccc2c(c1)OCCO2	.	.	2.8µM*	?	5.4µM*	4µM*
Cc1ccccc1-c1ccc(C(=O)NCc2ccccc2)o1	-1%	16%	9%	11%	27µM*	5%
Cc1ccc2cc(-c3noc(C(C)(C)C)n3)c(=O)[nH]c2c1	3%	-4%	8%	1%	-18%	21%
CCCCc1c(O)n(-c2ccccc2)[nH]c1=O	0%[39.9 µM]	.	.	.	.	.
CC(=O)Nc1ccc(NC(=O)c2cc(-n3cnnc3)ccc2Cl)cc1	0%	-6%	-7%	-2%	0%	0%
CC(C)CCNC(=O)Nc1ccc2c(c1)N(Cc1ccccc1)C(=O)c1ccccc1S2	.	11%	.	.	-1%	.
COc1cccc(-c2cn3ncsc3n2)c1	.	0%	.	.	15µM*	.
Cc1cc(C(=O)COC(=O)c2ccc3c(c2)NC(=O)CS3)c(C)n1CC1CCCO1 (stereo not drawn)	2%	-13%	-5%	-1%	15µM*	-4%
O=[N+]([O-])c1cccn2cc(-c3ccc(Br)cc3)nc12	2%	.	?	?	?	2.8µM*
Cc1ccc(NC(=O)COc2cccc(C)c2C)cc1S(=O)(=O)N1CCCCCC1	.	.	-1%	?	2%	-5%
COc1ccc(-n2ccn(Cc3ccccc3C)c(=O)c2=O)cc1	.	.	.	.	-3%	.
CC1(C)CC(=O)c2cc(-c3nc(-c4ccc(Cl)cc4)cs3)c(=O)n(-c3ccc(Cl)cc3)c2C1	.	4%	.	.	-4%	.
CC1Cc2cc(-c3csc(N)n3)ccc2O1 (stereo not drawn)	.	.	?	?	9.5µM*	1.3µM*
Cc1ccc(S(=O)(=O)N2CCOCC2)cc1C(=O)N1CCC(Cc2ccccc2)CC1	.	.	0%	-9%	-1%	0%
O=C(CCN1C(=O)/C(=C/c2ccccc2F)SC1=S)NC1C=CS(=O)(=O)C1 (stereo not drawn)	.	.	-12%	8%	-2%	16%
CCCC[n+]1ccc(-c2nc3ccc([N+](=O)[O-])cc3[nH]2)cc1	-5%	11µM*	22%	9%	?	?
CCn1ccc2cc(S(=O)(=O)N3CCCN(C(=O)Nc4ccc(C)c(F)c4)CC3)ccc21	.	.	.	.	-14%	.
CCOC(=O)c1c(S(=O)(=O)N2CCN(c3ccccc3OC)CC2)c(C)n(C)c1C	.	.	.	.	-5%	.
Cc1ccc(Cl)cc1N1CCN(C(=O)CCCn2c(=O)[nH]c3ccc(Br)cc3c2=O)CC1	.	-9%	.	.	-11%	.
CCOc1ccc(C(=O)NC2CC(=O)N(c3ccc4c(c3)OCCO4)C2)cc1 (stereo not drawn)	.	.	-2%	8%	1%	-4%
O=C(c1ccc2c3n(nc2c1)-c1ccccc1CO3)N1CCOCC1	.	.	1.6µM*	?	4.8µM*	1µM*
Cc1nn(CC(=O)NCc2ccccc2)c(C)c1[N+](=O)[O-]	-5%	-12%	-2%	0%	2%	0%
CCCCC(=O)OCC(=O)Nc1ccc(OC(F)F)cc1	-3%	-16%	0%	1%	?	8%
CC(C)Oc1ccc(C(=O)NCC(c2ccc(N(C)C)cc2)N2CCCC2)cc1 (stereo not drawn)	.	.	.	.	4%	.
SMILES	Luc counter	SMN2 splice up	NPC1 promoter act	ELG1 genotox	FLuc counter	Rab9 prom act
Cc1ccc(OCCCSc2ncccn2)cc1C	0%	20µM*	?	?	15µM*	?
CC(C)Oc1ccc(C(=O)Nc2ccc(N(C)C)cc2)cc1	.	.	19%	4.1µM*	3.4µM*	18%
O=C(O)/C=C/c1ccc([N+](=O)[O-])o1	7%	6%	-4%	0%	3%	-4%
O=C(NC1CC1)c1sc2cc(Cl)ccc2c1Cl	.	.	?	?	6.7µM*	?
Cn1c(SCC2CCCO2)nnc1-c1ccncc1 (stereo not drawn)	-1%	-4%	1%	2%	6%	4%
CCCCCCCCCCCCC/C=C/[C@@H](O)[C@@H](N)COP(=O)(O)O	1%[39.9 µM]	-2%	.	.	.	.
C/C(=N\NC(=O)c1ccccc1OCc1ccc(F)cc1)c1ccccn1	.	.	-4%	5%	21µM*	-19%
CC(/C=N/NC(=O)c1cc(C2CC2)[nH]n1)=C\c1ccccc1	.	.	-2%	5%	?	13%
O=C(NCCc1ccccc1)c1ccccc1NC(=O)C1CCCCC1C(=O)O (stereo not drawn)	1%	11µM*	?	?	?	2µM*
Cc1ccc(-n2nnc(-c3cccnc3Cl)n2)cc1	.	.	0.79µM*	5.8µM*	0.76µM*	0.79µM*
CC(C)c1nnc(NC(=O)c2ccc3c(c2)OCO3)s1	-4%	1µM*	0.45µM*	?	1.3µM*	0.28µM*
CC(C)c1nc2ccc(NC(=O)C3CCCCC3)cc2[nH]1	-1%	13%	0%	1%	?	-7%
COc1ccc(O)c(/C=N/NC(=O)c2cccc(N3CCCC3=O)c2)c1	.	.	-39%	13%	11µM*	-8%
CCOC(=O)c1ccc(-c2ccc(/C=N/NC(=O)c3cncc(Br)c3)o2)cc1	.	.	1.3µM*	?	2%	0.71µM*
CCc1ccc(NC(=O)CSc2nc3c(c(=O)[nH]2)CN(Cc2ccc(C)cc2)CC3)cc1	.	.	.	.	2%	.
COc1cccc(-c2cc(C(=O)N3CCCc4ccccc43)no2)c1	-3%	?	28%	7%	12µM*	2%
Cc1ccc(-c2cc(C(=O)Nc3cc([N+](=O)[O-])ccc3C)no2)cc1F	.	.	.	.	-3%	.
CCOc1cc(/C=C(/C#N)c2ccc(F)cc2)ccc1OCc1ccc(C(=O)O)o1	-4%	10%	3%	1%	13µM*	2%
CC(C)n1nc(C(=O)OCC(=O)c2c[nH]c3ccccc23)c2ccccc2c1=O	15%	8%	-3%	-7%	?	1%

High-throughput results (PubChem BioAssay)
